Assay results from PubChem BioAssay (NCI).
Several values for one entry are separate records, joined by “and”; a condition that tells them apart may be missing. Equal entries are not always repeated. This is part of a sample that, as a whole, favours compounds with a hit. Of some 83,000 tested, about 20% had one in any assay.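 The test compound was applied at a single concentration to cells in 96-well plates for 48 hours, and percent growth was recorded.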 Activity calls are given as the source filed them. The calls were made as follows: active = growth percent below 10; inactive = the rest. Where a SMILES comes first, the peptide text is derived from it. The star is where a group is joined. Trt = c1ccc(C(c2ccccc2)(c2ccccc2)*)cc1; Cbz = O=C(OCc1ccccc1)*

Experiments:
Assay in all cases: NCI-60 one-dose screen, 48 h (100 = growth as untreated, 0 = no growth, -100 = all killed)
T-47D breast = conditions: 10 µM unless noted
BT-549 breast = conditions: 10 µM unless noted
MDA-MB-435 melanoma = conditions: 10 µM unless noted
MCF7 breast = conditions: 10 µM
HCT-116 colon = conditions: 10 µM unless noted
KM12 colon = conditions: 10 µM unless noted
SW-620 colon = conditions: 10 µM unless noted
HCC-2998 colon = conditions: 10 µM unless noted

Compound	growth (T-47D breast)	growth (BT-549 breast)	growth (MDA-MB-435 melanoma)	growth (MCF7 breast)	growth (HCT-116 colon)	growth (KM12 colon)	growth (SW-620 colon)	growth (HCC-2998 colon)
N#Cc1ccc([N+](=O)[O-])o1	85.1% (inactive)	101% (inactive)	108% (inactive)	101% (inactive)	92.6% (inactive)	102% (inactive)	–	–
S=C(N/N=C/c1ccccn1)Nc1ccccn1	31% (inactive)	38.1% (inactive)	47.4% (inactive)	14.3% (inactive)	1.18% (active)	29.7% (inactive)	–	–
COC(=O)c1nc(=S)[nH]c(C(=O)OC)c1C(=O)c1ccccn1	51.5% (inactive)	50.3% (inactive)	–	14.6% (inactive)	17.9% (inactive)	24.6% (inactive)	43.3% (inactive)	45.3% (inactive)
NC(N)=N/N=C/c1ccc([N+](=O)[O-])o1	96.7% (inactive)	94.5% (inactive)	115% (inactive)	72.4% (inactive)	89% (inactive)	82.3% (inactive)	–	88% (inactive)
Cc1ccc(NS(=O)(=O)c2ccc(C)cc2)cc1	94.1% (inactive) and 83.7% (inactive)	117% (inactive) and 105% (inactive)	108% (inactive) and 109% (inactive)	88% (inactive) and 91.2% (inactive)	102% (inactive) and 98.1% (inactive)	91.2% (inactive) and 89.2% (inactive)	–	97.7% (inactive) and 97.8% (inactive)
N#CSCc1ccc(Cl)c(CSC#N)c1	57.5% (inactive)	14.1% (inactive)	–	16.1% (inactive)	13.6% (inactive)	28.2% (inactive)	20.4% (inactive)	51.5% (inactive)
Oc1c(Br)c(Br)c(O)c(Br)c1Br	25.2% (inactive)	95.3% (inactive)	106% (inactive)	67% (inactive)	96.2% (inactive)	110% (inactive)	–	–
NC(=S)N/N=C/c1ccc(Cl)s1	89.8% (inactive)	112% (inactive)	–	104% (inactive)	93.4% (inactive)	101% (inactive)	105% (inactive)	111% (inactive)
O=C1c2ccccc2C(=O)c2sc(Nc3ccc(Cl)cc3)nc21	29.2% (inactive)	75.9% (inactive)	-87.5% (active)	-60.3% (active)	-36.6% (active)	60.1% (inactive)	–	57.6% (inactive)
COC(=O)C(CSC(c1ccccc1)(c1ccccc1)c1ccccc1)NC(=O)C(CC(N)=O)NC(=O)OCc1ccccc1 (stereo not drawn) (Cbz-Asn-Cys(Trt)-OMe; configuration not given here)	-0.975% (active)	50.6% (inactive)	–	32.3% (inactive)	12.7% (inactive)	33% (inactive)	–	-18.7% (active)
CCOC(=O)/C=C/c1ccc([N+](=O)[O-])o1	–	62.7% (inactive)	44% (inactive)	25.5% (inactive)	-54.3% (active)	87.4% (inactive)	8.72% (active)	95.7% (inactive)
CNC(=O)N/N=C/c1ccc([N+](=O)[O-])o1	104% (inactive)	110% (inactive)	–	95.3% (inactive)	94.8% (inactive)	92.2% (inactive)	105% (inactive)	106% (inactive)
COc1cc(/C=C(/C)C[N+](=O)[O-])ccc1O	56.7% (inactive)	113% (inactive)	–	16.5% (inactive)	82.7% (inactive)	96.5% (inactive)	–	–
COC(=O)Nc1nc2ccc(C(=O)c3ccccc3)cc2[nH]1	36.8% (inactive) and 82.6% (inactive) and 77.2% (inactive)	63.9% (inactive) and 63% (inactive) and 51.4% (inactive)	–	21.4% (inactive) and 18.4% (inactive) and 8.91% (active)	19.9% (inactive) and 9.73% (active) and 13.3% (inactive)	11.2% (inactive) and -7.2% (active) and 3.76% (active)	–	57.3% (inactive) and 2.48% (active) and 23.8% (inactive)
CCCCCCCCCCCCCCCC[N+](C)(CCO)Cc1cnc[nH]1 (stereo not drawn)	16.5% (inactive)	–	-43.8% (active)	-18.4% (active)	-51% (active)	-97.7% (active)	-27% (active)	–
CCN1/C(=C\c2cc[n+](CC)c3ccccc23)C=Cc2ccccc21	2.9% (active)	10.8% (inactive)	–	8.12% (active)	11.9% (inactive)	1.57% (active)	8.76% (active)	–
